Screening results (PubChem BioAssay)
Most compounds without a hit are left out; they make up all but 13% or so of the library.
L major viab – inhibitors of Leishmania major promastigote growth. Leishmania major promastigotes, resazurin fluorescence viability. inhibition, % at 10 µM. actives 9% (n = 200,000); in the data active = inhibition above about 50%;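 also: promastigotes grown with compound for 44 hours at 28 °C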
WT yeast gro inh – growth inhibition of WT yeast, mitochondrial fusion screen; mitochondrial fusion phenotypic screen, WT strain; inhibition, % at 10 µM; actives 2.1% (n = 190,000); AID 1362; in the data active = inhibition above about 58%; tested in S. cerevisiae
RAM network inh – blocks the yeast RAM network. actives 1.8% (n = 190,000). inhibition, % at 50 µM. S. cerevisiae dse1pr::URA3 reporter, 5-FOA growth OD615, 2 d; analog-sensitive cbk1-as2 kinase mutant strain;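 active = inhibition above a set limit, 3 SD over mean compound inhibition, cut at about 8.4% in these data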;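 also: inhibition rescues growth on 5-FOA so higher OD means more RAM inhibition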
CHOP inhibitor – inhibitors of CHOP induction in ER stress response. CHO-K1 CHOP-promoter luciferase, tunicamycin-induced, 15-18 h. actives 3.8% (n = 220,000). inhibition, % at 10 µM;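 active = compounds that reduced the stress-induced luciferase reporter signal by more than about 70% of percent inhibition, limit read from the data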
Numbers stand for hits; . = inactive; / = no result given.

SMILES | L major viab | WT yeast gro inh | RAM network inh | CHOP inhibitor
S=C(Nc1ccc(Br)cc1)N1CCN(C2CCCCC2)CC1 | 88.5 | . | . | .
O=S(=O)(NC1CCCCC1Sc1ncccn1)c1ccc(Cl)cc1 (stereo unspecified) | . | . | . | .
Cc1nnc(N/N=C/c2cccc(OCc3ccc(Cl)c(Cl)c3)c2)n1N | 73 | . | . | .
O=C1CCCC(=O)N1c1ccc(Oc2ccc(Cl)cc2)cc1 | . | . | . | .
CC(=O)Nc1ccc(C(=O)N(C)C(C(=O)Nc2ccccc2)c2ccccn2)cc1 (stereo unspecified) | . | . | . | .
COc1cc2ccccc2cc1-c1nnc(COc2ccccc2)o1 | . | . | . | 82
N#CC1=C(N)NC(SCC(=O)c2ccc(Cl)cc2)=C(C#N)C12CCCC2 | . | . | . | .
Oc1ccc[n+](CCCCC[n+]2cccc(O)c2)c1 | / | / | / | .
Cc1c(C(=O)NCC2COc3ccccc3O2)oc2ccc(S(=O)(=O)N3CCOCC3)cc12 (stereo unspecified) | . | . | . | .
CCC(C)(C)n1nnnc1C(c1ccc(C)cc1)N1CCC(C)CC1 (stereo unspecified) | 62 | . | . | .
Fc1ccccc1COc1ccccc1/C=N/Nc1nc(N2CCCC2)nc(N2CCCC2)n1 | 50 | . | . | .
Cc1cc(C)nc(NS(=O)(=O)c2ccc(N/C=C\C(=O)c3ccc(Cl)cc3)cc2)n1 | . | . | . | 82.3
COc1ccccc1CNC(=O)c1ccc(OC(F)F)c(OC)c1 | . | . | . | .
CCC(=O)N(Cc1cc2cc(C)c(C)cc2[nH]c1=O)C1CCCCC1 | . | . | . | .
COc1ccccc1N(Cc1ccccc1)S(=O)(=O)c1cc(C(=O)O)ccc1Cl | . | . | . | .
COCCNCCOc1ccc(C)cc1[N+](=O)[O-] | . | . | . | .
CCOC(=O)C1(CCOc2ccccc2)CCN(Cc2ccncc2)CC1 | 86 | . | . | .
Cc1cc(C)n2nc(C(=O)OCC(=O)c3c[nH]c4ccccc34)nc2n1 | . | . | . | .
O=C(COC(=O)/C=C/c1ccc(S(=O)(=O)N2CCOCC2)cc1)NC1CCCCCCC1 | . | . | . | .
Cc1cc([N+](=O)[O-])c(C)cc1-c1ccc(/C=N/NC(=O)c2cccnc2)o1 | 100.0 | . | . | .
CCOC(=O)N1CCN(c2cc(NCCC(=O)O)c3c4c(onc24)-c2ccccc2C3=O)CC1 | . | . | 9.4 | .
CCOC(=O)c1ccc(-n2[nH]c(-c3ccccc3)cc2=O)cc1 | . | . | 9.6 | .
NS(=O)(=O)c1cccc(NC(=O)COC(=O)COc2ccc3ccccc3c2)c1 | . | . | . | .
Cc1ccc(-c2nn(C)c(=O)c3ccccc23)cc1S(=O)(=O)NCCN(C)C | . | . | . | .
O=C(NC1CCCCC1)c1ccc(CS(=O)(=O)Cc2ccccc2F)o1 | . | . | . | .
SMILES | L major viab | WT yeast gro inh | RAM network inh | CHOP inhibitor
CNc1cc(-n2nc(C)cc2-c2ccccc2)ncn1 | . | . | . | .
Cc1c(Cl)cccc1NC(=S)/C(=C(\[O-])c1ccc(Cl)s1)[n+]1ccccc1 | 64 | . | . | .
CC(C)(C)c1csc(NC(=O)c2ccc(Cl)s2)n1 | . | . | . | 73
CC(C)(C)NC(=O)NC(=O)COC(=O)C1=COCCO1 | . | . | . | 81
Clc1ccccc1CN(Cc1ccco1)Cc1nnnn1C1CCCC1 | . | . | . | .
CC(C)(C)SCCNC(=O)COc1ccc(Cl)cc1 | . | . | . | .
COc1ccc(C(c2nnnn2C2CCCC2)N2CCC(C)CC2)c(OC)c1 (stereo unspecified) | 99 | . | . | .
COc1ccc(C2=NOC(C(=O)Nc3ccc(C)cc3)C2)cc1OC (stereo unspecified) | . | . | 9.2 | .
c1ccc(CSc2nc3ncncc3[nH]2)cc1 | / | / | / | .
NC(=S)N/N=C/c1ccccc1OCCSc1ccc(Cl)cc1 | 100 | 64 | . | .
Nc1cc(C(F)(F)F)ccc1-n1cccc1 | . | . | . | .
Cc1c(CN2CCc3c([nH]c4ccccc34)C2C2CCCCC2)cnn1C (stereo unspecified) | . | . | . | .
CC(C)(C)c1ccc(C(=O)CSc2nc3ccccc3c(=O)[nH]2)cc1 | . | . | . | 75
CC(C)(C)c1ccc(C(=O)NC(=S)Nc2nc3c(s2)CCCC3)cc1 | 67 | . | . | .
COC(=O)N=Nc1c(O)n(Cc2ccccc2)c2ccccc12 | / | / | / | .
CC(NC(=O)CCN1N=C(c2ccccc2)CCC1=O)c1ccc2c(c1)OCCO2 (stereo unspecified) | . | . | . | .
CC1(C)CC(=O)C(CCC(=O)c2ccccc2)C(C)(C)N1 (stereo unspecified) | 90 | . | . | .
Cc1ccccc1CCN(C(=O)CN1C(=O)c2ccccc2S1(=O)=O)C(C(=O)NCC1CCCO1)c1ccncc1 (stereo unspecified) | 59.9 | . | . | .
O=[N+]([O-])c1cc(S(=O)(=O)Nc2ccccc2)ccc1N1CCN(c2ccc(O)cc2)CC1 | 79.5 | . | . | .
S=C(NCCCN1CCOCC1)N1CCN(c2nc(-c3ccccc3)cs2)CC1 | 82.5 | . | . | .
N#CC1=C(N)NC(SCc2ccccc2)=C(C#N)C12CCCCC2 | 99 | . | . | .
NS(=O)(=O)c1ccc(NC(=O)Nc2ccc(C(F)(F)F)cc2)cc1 | / | / | / | .
COc1ccc(N(C(=O)c2ccc(Cl)cc2)C2=CC3CCC(C2)N3C)cc1 (stereo unspecified) | 79 | . | . | .
C[C@@H]1CN(C(=O)c2nc3ccc(Cl)cn3c2CNCC[C@@H]2C[C@@H]3C=C[C@H]2C3)C[C@H](C)O1 | . | . | . | .
Cc1cccc(Nc2nc(NCc3ccco3)nc(N)c2[N+](=O)[O-])c1 | / | / | / | .
SMILES | L major viab | WT yeast gro inh | RAM network inh | CHOP inhibitor
O=C(Nc1nc2ccccc2[nH]1)C1CC1 | . | . | . | .
O=C(CC(NC(=O)c1ccccc1Cl)c1ccccc1)Nc1ccc2c(c1)OCO2 (stereo unspecified) | 100 | . | . | .
Cc1cc(C)cc(OCC(=O)NCC2CCCO2)c1 (stereo unspecified) | . | . | . | 73
CC1(C)Cc2c(C#N)c(N3CCN(C(=O)c4ccccc4)CC3)nc(Cc3ccccc3)c2CO1 | 71 | . | . | .
COc1cc2cc(CN(Cc3cccs3)C(=S)Nc3cccc(C)c3)c(=O)[nH]c2cc1OC | 88 | . | 8.9 | .
CCOC(=O)c1c(NC(=O)CSc2nnc(-c3c[nH]c4ccccc34)n2CC)sc2c1CCCC2 | 55 | . | . | .
O=C(COc1ccccc1C(=O)NCc1ccncc1)Nc1ccc(Br)cc1 | . | . | . | .
CCCC(=O)Nc1ccc2oc(=O)ccc2c1 | . | . | . | .
Cc1ccc(C(=O)Cn2nnc(-c3cccs3)n2)cc1 | / | / | / | .
CC(=O)Oc1c(C)cc(Cl)cc1C(=O)Nc1ccc([N+](=O)[O-])cc1Cl | . | 85 | . | 92
Nc1nnc(CC(=O)N/N=C/c2ccc(-c3ccc(Cl)cc3Cl)o2)s1 | / | / | / | .
COc1ccccc1C(=O)NCCCNc1ccc([N+](=O)[O-])cc1 | . | . | . | .
CCOC(=O)c1cnc2ccc(OCC)cc2c1NCc1ccccc1 | 98 | 86 | . | .
CN(C)c1ncc(S(=O)(=O)c2ccc(Cl)cc2)c(-c2ccc(Cl)cc2Cl)n1 | . | 66 | . | .
CC(C)CC(N)C(=O)OCc1ccc([N+](=O)[O-])cc1 (stereo unspecified) | / | / | / | .
CCOc1ccc2nc(NCCCNS(=O)(=O)c3ccc(F)cc3)c(C#N)cc2c1 | . | . | . | .
CCN(CC)S(=O)(=O)c1ccc(-c2nnc(SCC(=O)N3c4ccccc4CC3C)o2)cc1 (stereo unspecified) | . | . | . | .
Cn1c(=O)c(C(=O)CCl)c(N)n(CC2CC2)c1=O | . | . | . | .
O=C(CSc1cccs1)Nc1cccc2ccccc12 | 64 | . | . | .
CCOC(=O)c1[nH]ncc1CN1CCCC(C(=O)c2ccc(C(C)(C)C)cc2)C1 (stereo unspecified) | 74 | . | . | .
